Results filed as inconclusive are left out. A number with no mark means an inactive call. Active and inactive are the calls of the source. Calls come from the whole dose curve; as a rule, active = well fitted inhibition curve with a large enough effect; inconclusive = small, poorly fitted or top-dose-only effect; inactive = no such curve, though single readings can be large or run the other way.
experiment: qHTS Screen of the MIPE 4.0 Collection Against Ewings Sarcoma (TC71) (AID 1259253); details: TC71 Ewing sarcoma viability, CellTiter-Glo, 48 h; series mostly up to 45.8 µM; viability (% of DMSO): at the top concentration; note: nearly all actives have a fitted effect of over 40% in size;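 for viability (% of DMSO): 100% = DMSO-treated cells and 0% = medium-only wells without cells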
In short: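 Compound titrations go onto adherent log-phase cells 4 h after seeding, incubate 48 h at 37C, then CellTiter-Glo luminescence reports viability relative to DMSO and cell-free controls.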
Potency is the fitted concentration of half-maximal effect.

| Structure (SMILES) | Potency | viability (% of DMSO) [%] |
| --- | --- | --- |
| O=c1[nH]nc(OCCCc2ccc(Cl)cc2)c(NCc2cccnc2)c1Br | 16.6 µM (active) | – |
| CC[C@H]1OC(=O)[C@H](C)[C@@H](O[C@H]2C[C@@](C)(OC)[C@@H](O)[C@H](C)O2)[C@H](C)[C@@H](O[C@@H]2O[C@H](C)C[C@H](N(C)C)[C@H]2O)[C@](C)(O)C[C@H](C)C(=NOCOCCOC)[C@H](C)[C@@H](O)[C@]1(C)O | – | 109 |
| NC(N)=Nc1nc(CSCCC(N)=NS(N)(=O)=O)cs1 | 18.7 µM (active) | – |
| COc1cc2nc(-c3cc(F)ccc3O)nc(N[C@@H]3CNC[C@@H]3C(C)(C)O)c2cc1OC | 20.9 µM (active) | – |
| Cc1[nH]c(C=C2C(=O)Nc3ccc(S(=O)(=O)N(C)c4cccc(Cl)c4)cc32)c(C)c1C(=O)N1CCN(C)CC1 | 26.4 µM (active) | – |
| C#CCN(C)CC1=Cc2ccccc2Oc2ccccc21 | – | 114 |
| Cc1ccccc1C(=O)c1ccc(Nc2ccc(Br)cc2N)cc1Cl | 16.6 µM (active) | – |
| CN(CC=CC#CC(C)(C)C)Cc1cccc2ccccc12 | – | 103 |
| CC(O)=C(C#N)C(=O)Nc1ccc(C(F)(F)F)cc1 | 18.7 µM (active) | – |
| CC(C)C[C@@H](C(=O)N[C@H](C(=O)OC1CCCC1)c1ccccc1)[C@H](O)C(=O)NO | 18.7 µM (active) | – |
| COc1c(C)c2c(c(O)c1CC=C(C)CCC(=O)O)C(=O)OC2 | 2.35 µM (active) | – |
| CC(C)CN(C[C@H](O)[C@H](Cc1ccccc1)NC(=O)O[C@H]1CCOC1)S(=O)(=O)c1ccc(N)cc1 | 18.7 µM (active) | – |
| COc1ccc(-c2nc3ccc(C4=NNC(=O)CC4C)cc3[nH]2)cc1 (stereo unspecified) | – | 95.6 |
| CCCCC(F)(F)[C@@]1(O)CC[C@H]2[C@H](CC(=O)[C@@H]2CCCCCCC(=O)O)O1 | 2.96 µM (active) | – |
| CC1(C)[C@H]2CC[C@]3(C)[C@@H](C(=O)C=C4[C@@H]5C[C@@](C)(C(=O)O)CC[C@]5(C)CC[C@]43C)[C@@]2(C)CC[C@@H]1O | – | 118 |
| O=c1[nH]c(=O)n([C@H]2C[C@@H](O)[C@@H](CO)O2)cc1C(F)(F)F | 1.87 µM (active) | – |
| Nc1ncnc2c1ncn2[C@@H]1O[C@H](CO)[C@@H](O)[C@@H]1O | 6.62 µM (active) | – |
| CC(NCCc1ccc(O)cc1)C(O)c1ccc(O)cc1 (stereo unspecified) | – | 118 |

| Structure (SMILES) | Potency | viability (% of DMSO) [%] |
| --- | --- | --- |
| NC(=O)c1ncn([C@@H]2O[C@H](CO)[C@@H](O)[C@@H]2O)n1 | – | 127 |
| O=C(c1ccc(C(=O)N2CCC(N3CCCC3)CC2)c(Nc2ccccc2)c1)N1CCC(N2CCCC2)CC1 | 7.43 µM (active) | – |
| C[C@@H]1[C@H](O)[C@@H](C)C=CC=CC=CC=CC=CC=CC=C[C@H](O[C@@H]2O[C@H](C)[C@H](O)[C@H](N)[C@@H]2O)C[C@@H]2O[C@](O)(C[C@@H](O)C[C@@H](O)[C@H](O)CC[C@@H](O)C[C@@H](O)CC(=O)O[C@H]1C)C[C@H](O)[C@@H]2C(=O)O | 0.372 µM (active) | – |
| NS(=O)(=O)c1cc(Cl)c(Cl)c(S(N)(=O)=O)c1 | – | 109 |
| COc1cc(Cl)cn2c(-c3cccc(NC4CNC4)n3)cnc12 | 23.5 µM (active) | – |
| CN1CCc2c(n(Cc3ccc(C(=O)NO)cc3)c3ccccc23)C1 | 18.7 µM (active) | – |
| CC(C)C[C@@H](N)[C@H](O)C(=O)N[C@H](C(=O)N[C@H](C(=O)N[C@@H](CC(=O)O)C(=O)O)C(C)C)C(C)C | 18.7 µM (active) | – |
| CC1(C)C(N(O)C(=O)Nc2ccc(Cl)cc2)N(c2ccc(Cl)cc2)C(=O)N1CC(=O)NN=CC=Cc1ccc([N+](=O)[O-])o1 (stereo unspecified) | 18.7 µM (active) | – |
| Cc1cc(NC(=O)Nc2ccc(N(C)C)cc2)c2cc(F)cc(F)c2n1 | – | 106 |
| CCNC(=O)Nc1ccc(Oc2ncnc(N)c2C=NOC)cc1Cl | – | 137 |
| C=C1c2cccc(O)c2C(O)=C2C(=O)[C@@]3(O)C(O)=C(C(N)=O)C(=O)[C@@H](N(C)C)[C@@H]3[C@@H](O)[C@H]12 | 20.9 µM (active) | – |
| CCCC1OC2C[C@@H]3[C@H]4CCC5=CC(=O)C=C[C@]5(C)[C@H]4C(O)C[C@]3(C)[C@]2(C(=O)CO)O1 (stereo partly specified) | 13.2 µM (active) | – |
| O=C(O)C1=CC(O)C(O)[C@H](O)C1 (stereo partly specified) | – | 138 |
| CCCCCCCCCCCCCC(=O)N[C@H](CO)[C@H](O)c1ccc([N+](=O)[O-])cc1 | – | 94.6 |
| Cc1cc2nc3c(=O)[nH]c(=O)nc-3n(CC(O)C(O)C(O)CO)c2cc1C (stereo unspecified) | 26.4 µM (active) | – |
| N#Cc1c(N(CC(=O)O)CC(=O)O)sc(C(=O)O)c1CC(=O)O | – | 126 |
| O=C(O)CCNc1cc(N2CCc3ccccc3CC2)nc(-c2ccccn2)n1 | 26.4 µM (active) | – |
| CN1CCN(c2ncc(-c3cc(Cl)cc(Cl)c3Cl)c(N)n2)CC1 | 16.6 µM (active) | – |
